Jurkat NFkB inh – inhibitors of the PMA/ionomycin-induced NF-kB reporter in Jurkat cells; 330,000 compounds, 0.53% hits; PMA/ionomycin-induced NF-kB luciferase reporter, luminescence; inhibition, % at 4 µM; AID 435003; in the data active means inhibition above about 50%
Beta apoptosis – blocks beta cell apoptosis; 300,000 compounds, 0.8% hits; INS-1E cytokine-induced death, ATP luminescence, 48 h; percent of positive-control rescue, neutral wells zero; protection from apoptosis, % (test concentration not listed);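 active means Every replicate reaches about 75%, or at least half do and their mean reaches it too, limit read from the data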;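 further: 0% = cytokine-treated negative control wells and 100% = positive control rescue; higher means more ATP so stronger rescue from cytokine killing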
697 NFkB inh – inhibitors of the PMA/ionomycin-induced NF-kB reporter in 697 B cells. 697 B-cell NF-kB luciferase reporter, 16 h. inhibition, % at 4 µM. 330,000 compounds, 0.33% hits. AID 435022; in the data active means inhibition above about 35%
Gli-Sufu antag – blocks Gli-Sufu signaling in a luciferase reporter; Sufu-KO-LIGHT fibroblasts, Gli luciferase reporter luminescence; AID 588413; inhibition, % at 5 µM; 340,000 compounds, 0.74% hits;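 active means inhibition above about 55%, limit read from the data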;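 further: 0% = DMSO-treated cells and 100% = wells with medium but no cells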
Mdm2-MdmX inh – inhibitors of human Mdm2/MdmX interaction; O15151+Q00987; SaOS-2 split-luciferase Mdm2/MdmX complementation, luminescence; inhibition, % at 8 µM; 330,000 compounds, 3% hits;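 active means inhibition of at least 50% at 8 µM in the primary screen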
Target sequence (O15151 whole entry, looked up): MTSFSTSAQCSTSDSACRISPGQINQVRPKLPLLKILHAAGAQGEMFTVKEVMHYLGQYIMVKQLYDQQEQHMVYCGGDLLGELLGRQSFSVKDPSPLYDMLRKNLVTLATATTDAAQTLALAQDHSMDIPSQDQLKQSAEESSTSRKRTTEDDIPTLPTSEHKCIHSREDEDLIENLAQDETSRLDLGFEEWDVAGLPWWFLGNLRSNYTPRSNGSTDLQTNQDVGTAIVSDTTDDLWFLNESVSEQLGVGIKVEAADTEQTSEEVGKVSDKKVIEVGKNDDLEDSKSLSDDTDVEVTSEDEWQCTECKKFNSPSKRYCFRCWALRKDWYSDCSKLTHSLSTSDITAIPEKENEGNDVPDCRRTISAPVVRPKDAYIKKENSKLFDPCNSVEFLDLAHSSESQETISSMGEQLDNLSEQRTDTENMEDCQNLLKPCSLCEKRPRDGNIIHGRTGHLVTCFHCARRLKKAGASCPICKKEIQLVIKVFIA
Target sequence (Q00987 whole entry, looked up): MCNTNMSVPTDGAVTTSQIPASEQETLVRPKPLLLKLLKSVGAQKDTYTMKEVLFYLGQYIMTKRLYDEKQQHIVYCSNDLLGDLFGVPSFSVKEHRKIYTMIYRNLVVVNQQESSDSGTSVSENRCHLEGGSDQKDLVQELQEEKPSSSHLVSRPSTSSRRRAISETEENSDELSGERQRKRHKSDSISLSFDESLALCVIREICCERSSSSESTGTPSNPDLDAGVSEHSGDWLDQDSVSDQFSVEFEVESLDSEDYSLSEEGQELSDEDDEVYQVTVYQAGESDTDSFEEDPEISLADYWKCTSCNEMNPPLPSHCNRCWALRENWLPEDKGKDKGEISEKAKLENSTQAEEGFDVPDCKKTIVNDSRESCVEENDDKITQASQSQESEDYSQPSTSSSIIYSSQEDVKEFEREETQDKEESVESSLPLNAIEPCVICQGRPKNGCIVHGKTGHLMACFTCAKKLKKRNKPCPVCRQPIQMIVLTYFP
CSC inhib – blocks cancer stem cells. cancer stem cell-like cells viability, luminescence. inhibition, % at 7.5 µM. 300,000 compounds, 1.1% hits; in the data active means inhibition above about 75%; tested in HMLE shEcad cells
Gli-Sufu confirm – confirmation of Gli-SUFU pathway antagonists | 2,500 compounds, 40% hits | shares compounds with Gli-Sufu antag | inhibition, % at 5 µM | Sufu-KO-LIGHT cells, Gli luciferase reporter, luminescence;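 active means mean inhibition at 5 µM reaching about 45%, limit read from the data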;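 further: plate controls were DMSO-treated cells for no effect and wells lacking cells for full effect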
SufuKO cytotox – cytotoxic in Gli-SUFU antagonist counter-screen | AID 651994 | cytotoxicity, % at 5 µM | shares compounds with Gli-Sufu antag | 2,500 compounds, 32% hits | Sufu-KO-LIGHT cells cytotoxicity, ATP luminescence;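 active means mean cytotoxicity at 5 µM above about 25%, limit read from the data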;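 further: cells exposed to compound overnight for roughly 16 to 18 hours; plate controls were DMSO wells with cells for no effect and medium without cells for full effect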
Wnt3a cs – counter-screen for Gli-SUFU antagonists: Wnt3a reporter inhibition | shares compounds with Gli-Sufu antag | Wnt-LIGHT cells, Wnt3a-driven luciferase reporter, luminescence | inhibition, % at 6.25 µM | 2,500 compounds, 20% hits | AID 651995;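 active means mean inhibition above about 25%, limit read from the data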
The depositor's hits bear a star; x = no result shown. In the library only some 4.5% were active in any assay of this set; here they are far more common.

SMILES | Jurkat NFkB inh | Beta apoptosis | 697 NFkB inh | Gli-Sufu antag | Mdm2-MdmX inh | CSC inhib | Gli-Sufu confirm | SufuKO cytotox | Wnt3a cs
CCN(CC)S(=O)(=O)c1cccc(C(=O)Nc2cc(C)on2)c1 | -15.9 | -9.1 | -17.4 | -3.6 | -5.1 | -8.8 | x | x | x
Clc1c(Cl)c(Cl)c2n[nH]nc2c1Cl | -9.6 | -2.6 | 12.2 | 8.5 | 16.2 | 36.3 | x | x | x
O=C(N/N=C/c1ccc(N2CCCC2)c([N+](=O)[O-])c1)c1cccnc1 | 9.6 | -6.8 | 21.8 | -11.0 | 11.8 | 19.1 | x | x | x
Oc1c(N=Nc2ccc(F)cc2)ccc2ccccc12 | -141.2 | 7.5 | -243.1 | -91.4 | -116.2 | 30.5 | x | x | x
Cc1ccccc1COC(=O)CNC(=O)c1sc2ccccc2c1Cl | 3.9 | 7.0 | 6.9 | 65.0* | 5.7 | -2.2 | 20.6 | 10.2 | -0.5
Cn1ccc(C(=O)N/N=C/c2c[nH]c3ccccc23)n1 | -19.0 | 1.3 | 2.4 | 97.2* | -11.3 | x | 6.2 | 20.1 | -49.9
COc1ccc(C(=O)COC(=O)C(CCSC)NC(=O)COc2ccccc2)cc1 (stereo not given) | 0.6 | 0.3 | 16.3 | -9.2 | 15.8 | x | x | x | x
O=C(Nc1cccc(Cl)c1)NC1CC2CCC1C2 (stereo not given) | -56.5 | -4.0 | -27.9 | -17.3 | 8.7 | -3.1 | x | x | x
O=C(O)Cn1c(-c2ccccc2)nc2ccccc21 | 3.6 | -2.0 | -1.0 | 95.8* | -12.0 | 2.7 | 28.8 | 7.6 | 4.5
O=C(NC1CCN(S(=O)(=O)c2cccc([N+](=O)[O-])c2)CC1)C1CCCCC1 | -8.5 | 13.7 | 0.3 | -16.3 | -13.5 | 3.8 | x | x | x
Cc1cc([N+](=O)[O-])nn1Cc1ccc(C(=O)N/N=C/c2ccc(F)cc2)cc1 | 8.7 | -7.2 | 5.5 | 7.9 | 29.0 | 1.1 | x | x | x
CC(C)=CCC/C(C)=C/CNC(=O)C[C@H]1C[C@H](C(=O)N2CCCCC2)[C@@]2(C)c3[nH]c4cc(CCC(=O)N(C)C)ccc4c3CCN2C1=O | x | x | -19.8 | 52.5 | 38.8 | x | 56.3* | 32.0* | -18.5
O=C(CSCc1ccc(Cl)cc1)N/N=C/c1ccccc1 | 6.2 | -4.9 | -22.4 | 50.5 | 7.4 | 7.1 | 7.6 | 15.2 | -2.7
Cn1c(=O)c2c(nc(NCCOc3ccc(C(C)(C)C)cc3)n2C)n(C)c1=O | 35.2 | 10.0 | -28.3 | 64.4* | -11.7 | -7.0 | 47.4* | 8.5 | 6.7
C[n+]1c2n(c3ccccc31)N=C(c1ccccc1)CS2 | -0.4 | 35.2 | -28.6 | 60.1* | 13.5 | -12.0 | 71.6* | 28.3* | -13.5
CCC(=O)OCCNc1cc(Sc2nc3ccccc3[nH]2)c2nonc2c1[N+](=O)[O-] | x | -3.2 | x | -5.8 | x | 26.9 | x | x | x
O=C(NCC1(c2ccccc2)CCCC1)C(=O)NCC1(c2ccccc2)CCCC1 | x | x | x | 19.9 | x | x | x | x | x
COC(=O)c1cc2ccsc2n1Cc1cccc(F)c1 | -4.0 | -8.7 | -21.8 | -27.2 | -5.2 | 23.1 | x | x | x
O=C(CN1CCSCC1)c1c[nH]c2ccccc12 | -2.7 | -3.2 | 7.4 | 99.2* | 12.0 | -15.4 | 22.1 | 8.9 | -34.1
CCOCCCNC(=O)c1cc2sc(Cl)cc2n1CC | -15.0 | 2.2 | -13.4 | 59.3* | 11.4 | x | 20.5 | 12.1 | -47.5
CC(C)(C)C(=O)NC(=S)Nc1ccccc1C(=O)NC1CCCCC1 | 7.5 | -3.3 | -13.9 | 76.2* | 10.5 | -6.4 | 21.1 | 46.2* | -20.6
NS(=O)(=O)c1cc(C(=O)OCC(=O)N2CCc3ccccc3C2)ccc1Cl | -15.6 | -2.5 | -4.5 | 27.6 | -33.3 | x | x | x | x
COc1ccccc1CN(C(=O)Cc1cccs1)C(C(=O)NC1CCCC1)c1ccncc1 (stereo not given) | -16.7 | 2.3 | -9.5 | 55.5* | -4.8 | 34.2 | 25.0 | 26.9* | -9.2
O=C(NC(=S)NNC(=O)c1ccccc1[N+](=O)[O-])c1ccc(Br)cc1 | -2.8 | -3.0 | -29.5 | 4.0 | 11.7 | 7.9 | x | x | x
O=C(NCc1ccccn1)c1ccc(Cn2cc(C(F)(F)F)ccc2=O)cc1 | 7.4 | -0.1 | 5.7 | 61.8* | -3.8 | -12.9 | 9.7 | 2.7 | -15.2
SMILES | Jurkat NFkB inh | Beta apoptosis | 697 NFkB inh | Gli-Sufu antag | Mdm2-MdmX inh | CSC inhib | Gli-Sufu confirm | SufuKO cytotox | Wnt3a cs
Cc1cc(C(=O)CSc2nc(N)cc(=O)[nH]2)c(C)n1-c1ccc(OC(F)F)cc1 | 39.5 | 46.5 | 20.3 | 68.0* | 16.9 | 3.5 | 64.7* | 38.2* | 21.5
Cc1[nH]c2ccccc2c1C(=O)CSc1nc2cc(S(=O)(=O)N3CCCCC3)ccc2o1 | 17.5 | 28.6 | -19.5 | 55.1* | 13.3 | -3.1 | 41.8 | 13.4 | 23.2
COc1ccc(Cl)cc1NC(=O)c1[nH]c(C)c(C(C)=O)c1C | -1.4 | 1.0 | 1.0 | 19.8 | 14.3 | -6.7 | x | x | x
O=C1CSC(c2ccccn2)N1c1ccc(C(F)(F)F)cc1 (stereo not given) | -0.5 | 7.4 | 8.7 | 24.5 | -1.2 | -1.1 | x | x | x
CCOc1ccc(OCc2ccc(C(=O)N/N=C(\C)c3ccccn3)cc2)cc1 | x | 102.1* | x | 82.7* | x | -8.0 | 90.8* | 42.0* | 72.0*
COc1ccc(N2CCN(C(=O)c3ccc(CNS(=O)(=O)c4ccc(C)cc4)cc3)CC2)cc1 | 9.3 | 8.1 | -11.6 | -15.7 | 25.9 | 19.6 | x | x | x
COc1c(Cl)ccc(Cl)c1C(=O)NCc1ccco1 | 6.1 | 2.0 | 11.2 | 51.1 | 16.2 | -5.7 | 14.1 | 1.8 | 2.8
CCN1C(=O)[C@H]2[C@H]3CN=C(SCc4ccc(Cl)cc4)N3[C@@](C)(C(=O)OC)[C@H]2C1=O | x | x | -0.4 | -2.5 | -1.3 | x | x | x | x
COc1ccccc1C(=O)NC(=O)CSc1nc(C)cs1 | 10.2 | 0.1 | -10.8 | -2.2 | 5.7 | 4.5 | x | x | x
Nc1ccc(Br)cc1-c1nc2ccccc2[nH]c1=O | -21.1 | 101.9* | -14.4 | 51.7 | 3.8 | x | 68.6* | 34.1* | 6.7
CCN(CC)c1ccc(Nc2nc(N3CCOCC3)c3ccccc3n2)cc1 | 33.9 | 69.2 | -47.0 | 66.5* | 30.4 | 29.2 | 61.8* | 31.3* | 8.2
COc1cc(SC)ccc1C(=O)Nc1ccc2c(c1)OCO2 | x | x | x | -76.3 | x | x | x | x | x
Cc1cccc(C)c1N1C(=O)CCC(C)(C)C1=O | 4.4 | -9.2 | 11.0 | 4.7 | -24.5 | 3.1 | x | x | x
COc1ccc(-n2c(-c3ccc(Br)cc3)c[n+]3c2CCCCC3)cc1 | 25.8 | 111.1* | -35.9 | 87.6* | 19.8 | 18.0 | 86.4* | 41.4* | 23.4
COc1cccc2[nH]c3c(N4CCc5ccccc5C4)ncnc3c12 | -31.1 | 28.8 | -4.9 | 14.0 | -0.9 | 5.3 | x | x | x
CNCc1cc(Br)c(OCC(=O)Nc2ccccc2OC)c(OC)c1 | -4.1 | 2.3 | 5.3 | 0.3 | 20.0 | 0.7 | x | x | x
O=C(NCc1cc2ccccc2[nH]1)C1CCC(=O)N(CCCN2CCCC2=O)C1 (stereo not given) | -9.6 | -1.4 | -22.3 | 58.8* | -8.2 | 6.4 | 13.9 | 14.4 | -56.9
O=C(O)CCCCCN1C(=O)C2CCCCC2C1=O (stereo not given) | -14.7 | 2.5 | 12.9 | 70.4* | 12.9 | -4.1 | 18.7 | 3.4 | -17.5
